# Laboratory results from PubChem BioAssay (NCATS).
# Records with an inconclusive call do not appear. A call without a number means that no potency is given here. Unmarked numbers belong to inactive results. The source made the active and inactive calls. Calls follow the shape of the dose curve; as a rule, active = well fitted cell-killing curve with a large enough effect; inconclusive = small, poorly fitted or top-dose-only effect; inactive = no such curve, though single readings can be large or run the other way.
# Experiment: qHTS of pediatric cancer cell lines to identify multiple opportunities for drug repurposing: Primary screen for MG 63 (6-TG R) cells (AID 1347105); also: nearly all actives have a fitted effect of over 50% in size
# Conditions: MG 63 (6-TG R) viability, CellTiter-Glo, 48 h; series mostly up to 46 µM
# Method in brief: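 Viability was measured as metabolically active cells after 48 hours of treatment, read by CellTiter-Glo luminescence. Compounds were tested at multiple final concentrations, giving concentration-response curves.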
Structure (SMILES),Potency,"activity change, negative = cytotoxic"
c1ccc(-c2nc[nH]c2-c2ccccc2)cc1,inactive,
CC(CNC1CCCCC1)OC(=O)c1ccccc1 (stereo not drawn),inactive,
CNCCc1ccccn1,inactive,
C#C[C@]1(O)CC[C@H]2[C@@H]3CCC4=CC(=O)CC[C@@H]4[C@H]3CC[C@@]21CC,inactive,
CCN[C@@H]1C[C@H](N)[C@@H](OC2OC(CN)=CCC2N)[C@H](O)[C@H]1O[C@H]1OC[C@](C)(O)[C@H](NC)[C@H]1O (stereo partly drawn),,-16.5% [at 0.597 µM]
O=[N+]([O-])c1cccc(S(=O)(=O)NCCNS(=O)(=O)c2cccc([N+](=O)[O-])c2)c1,inactive,
C#C[C@]1(O)CC[C@H]2[C@@H]3CCC4=Cc5oncc5C[C@]4(C)[C@H]3CC[C@@]21C,inactive,
COc1cc([C@H]2Oc3cc([C@H]4Oc5cc(O)cc(O)c5C(=O)[C@@H]4O)ccc3O[C@@H]2CO)ccc1O,inactive,
CCc1oc2ccccc2c1C(=O)c1cc(I)c(O)c(I)c1,inactive,
O=C1C(=O)c2ccccc2C(O)=C1C1CCC(c2ccc(Cl)cc2)CC1 (stereo not drawn),inactive,
CCc1ccc(C(=O)C(C)CN2CCCCC2)cc1 (stereo not drawn),inactive,
COc1cc(C(=O)NCc2ccc(OCCN(C)C)cc2)cc(OC)c1OC,inactive,
CC(=O)NCCCCCC(=O)O,inactive,
CCOC(=O)c1ccc(N)cc1,inactive,
NC(=O)c1ccccc1O,inactive,
CC(=O)Nc1ccc(S(=O)(=O)Nc2ccc([N+](=O)[O-])cc2)cc1,inactive,
CC(C)(Cc1c[nH]c2ccccc12)NCC(O)COc1ccccc1C#N (stereo not drawn),inactive,
CCCCN1C[C@H](O)[C@@H](O)[C@H](O)[C@H]1CO,inactive,
